# Data reported in the supplement of paper PMC10849652.
# The full data set covers some 8,800 targets. This sample favours those with a hit. About 0.5% of all pairs of compound and target were hits. A number with no mark means an inactive call.
# Tests used:
# Experiment in all cases: log2 fold change, soluble protein after heating vs DMSO (PISA); higher = thermal stabilisation; K562 lysate, 10 uM; active = over 0.2 and 3.5 SD of the protein, either way, in both replicates (recomputed)
# [1] = compound: CN1CC[C@H](c2c(O)cc(O)c3c(=O)cc(-c4ccccc4Cl)oc23)[C@H](O)C1 [alvocidib]
# Outline: (§1)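 Following dounce homogenisation of K562 pellets in PBS pH 7.4 with 1 mM MgCl2, crude extract at 1 mg/mL protein was incubated for 30 min with 10 μM compound. Aliquots were then heated for 3 min over 48°C-58°C and pooled, NP-40 was added to 0.5% at 4°C, and soluble protein was recovered as the supernatant at 21,000xg for 90 min. Channel-sum-equalised TMTpro 16plex LC-MS/MS quantified this protein. Each value, from duplicates, is a log-two fold change in thermal stability relative to solvent controls.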
# [2] = compound: CN1CCc2c(c3ccccc3n2Cc2ccc(C(=O)NO)cc2)C1 [Tubastatin A]
# Outline: as §1
# [3] = compound: CNC(=O)C1=CC=CC=C1NC2=NC(=NC=C2Cl)NC3=C(C=C(C=C3)N4CCOCC4)OC
# Outline: as §1
# [4] = compound: CNC(=O)c1ccc(Nc2ncc(C(F)(F)F)c(NCc3nccnc3N(C)S(C)(=O)=O)n2)cc1 [defactinib]
# Outline: as §1
# [5] = compound: COc1cc(Nc2ncc3c(n2)-c2ccc(Cl)cc2C(c2c(F)cccc2OC)=NC3)ccc1C(=O)O [alisertib]
# Outline: as §1
# [6] = compound: COc1cc2nc(-c3cc(F)ccc3O)nc(N[C@@H]3CNC[C@H]3C(C)(C)O)c2cc1OC
# Outline: as §1
# [7] = compound: COc1cc2ncnc(Nc3ccc(F)c(Cl)c3)c2cc1OCCCN1CCOCC1 [gefitinib]
# Outline: as §1
# [8] = compound: CNc1nc(-c2ccc3c(N)n[nH]c3c2)cc(N2C[C@@H](C(=O)NC3CCCCC3)CC[C@H]2C)n1
# Outline: as §1
# [9] = compound: COC(=O)N[C@@H](C)CNc1nccc(-c2cn(C(C)C)nc2-c2cc(Cl)cc(NS(C)(=O)=O)c2F)n1 [encorafenib]
# Outline: as §1
# [10] = compound: COC(=O)[C@H](CCSC)NC(=O)C1=C(C=C(C=C1)NC[C@H](CS)N)C2=CC=CC=C2
# Outline: as §1
# Chain of UniProt O14617 (O14617 whole entry, looked up): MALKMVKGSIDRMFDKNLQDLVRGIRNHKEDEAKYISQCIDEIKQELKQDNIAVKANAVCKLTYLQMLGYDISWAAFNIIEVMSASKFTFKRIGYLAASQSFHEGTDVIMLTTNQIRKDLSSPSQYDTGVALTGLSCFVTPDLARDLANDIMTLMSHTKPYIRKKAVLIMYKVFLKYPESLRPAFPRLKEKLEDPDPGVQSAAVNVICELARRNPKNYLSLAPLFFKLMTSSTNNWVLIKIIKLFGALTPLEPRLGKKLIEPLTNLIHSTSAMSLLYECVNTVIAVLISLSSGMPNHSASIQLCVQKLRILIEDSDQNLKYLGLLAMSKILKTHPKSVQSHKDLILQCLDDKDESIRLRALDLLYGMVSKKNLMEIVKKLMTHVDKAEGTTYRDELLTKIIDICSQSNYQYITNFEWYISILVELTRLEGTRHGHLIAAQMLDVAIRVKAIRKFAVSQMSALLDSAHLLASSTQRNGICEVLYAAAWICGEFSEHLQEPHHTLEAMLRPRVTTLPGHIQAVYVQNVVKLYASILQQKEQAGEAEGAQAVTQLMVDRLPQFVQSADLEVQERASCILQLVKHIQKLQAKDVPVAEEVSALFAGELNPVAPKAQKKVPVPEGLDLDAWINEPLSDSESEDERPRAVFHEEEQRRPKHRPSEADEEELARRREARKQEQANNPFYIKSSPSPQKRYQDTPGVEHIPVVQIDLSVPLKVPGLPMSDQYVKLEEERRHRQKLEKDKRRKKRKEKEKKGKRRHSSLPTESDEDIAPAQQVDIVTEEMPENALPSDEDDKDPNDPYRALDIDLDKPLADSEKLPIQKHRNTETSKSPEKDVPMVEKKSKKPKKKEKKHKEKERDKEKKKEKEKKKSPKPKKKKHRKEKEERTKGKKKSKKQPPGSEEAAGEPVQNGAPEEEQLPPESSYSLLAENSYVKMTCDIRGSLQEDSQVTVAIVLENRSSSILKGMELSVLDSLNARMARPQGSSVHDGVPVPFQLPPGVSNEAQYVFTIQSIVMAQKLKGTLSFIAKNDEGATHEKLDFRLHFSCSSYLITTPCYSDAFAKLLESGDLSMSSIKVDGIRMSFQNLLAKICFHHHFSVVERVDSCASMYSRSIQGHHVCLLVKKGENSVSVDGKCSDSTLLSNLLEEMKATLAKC
# Chain of UniProt P35611 (P35611 whole entry, looked up): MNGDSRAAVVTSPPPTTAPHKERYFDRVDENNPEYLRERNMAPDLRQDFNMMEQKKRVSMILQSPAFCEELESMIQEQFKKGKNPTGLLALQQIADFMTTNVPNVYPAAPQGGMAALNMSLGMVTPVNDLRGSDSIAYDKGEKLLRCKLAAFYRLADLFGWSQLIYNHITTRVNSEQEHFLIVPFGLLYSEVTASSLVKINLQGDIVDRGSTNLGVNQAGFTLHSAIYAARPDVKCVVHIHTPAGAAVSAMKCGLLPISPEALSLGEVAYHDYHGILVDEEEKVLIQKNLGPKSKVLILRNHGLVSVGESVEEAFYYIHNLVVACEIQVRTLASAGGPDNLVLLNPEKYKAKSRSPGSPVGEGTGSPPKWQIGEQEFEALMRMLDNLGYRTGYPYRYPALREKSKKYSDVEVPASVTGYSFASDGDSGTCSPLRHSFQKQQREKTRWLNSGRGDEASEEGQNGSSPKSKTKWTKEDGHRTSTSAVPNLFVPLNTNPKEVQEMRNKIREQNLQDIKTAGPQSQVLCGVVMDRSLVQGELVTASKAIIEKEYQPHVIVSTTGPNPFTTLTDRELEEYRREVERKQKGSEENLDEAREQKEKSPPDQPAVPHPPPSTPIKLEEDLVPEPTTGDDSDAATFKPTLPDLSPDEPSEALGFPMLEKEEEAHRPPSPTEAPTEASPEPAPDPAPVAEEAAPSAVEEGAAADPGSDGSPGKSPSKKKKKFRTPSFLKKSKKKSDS
# Chain of UniProt P27216 (P27216 whole entry, looked up): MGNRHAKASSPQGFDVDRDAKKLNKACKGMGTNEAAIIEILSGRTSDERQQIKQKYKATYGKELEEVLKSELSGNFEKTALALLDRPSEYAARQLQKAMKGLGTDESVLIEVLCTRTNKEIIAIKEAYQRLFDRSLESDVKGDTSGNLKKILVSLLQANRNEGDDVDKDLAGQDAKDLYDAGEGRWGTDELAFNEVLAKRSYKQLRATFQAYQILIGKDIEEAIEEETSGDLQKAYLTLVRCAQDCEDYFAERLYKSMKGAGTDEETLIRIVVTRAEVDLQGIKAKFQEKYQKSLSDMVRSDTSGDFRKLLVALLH
# Chain of UniProt Q9NXR5 (Q9NXR5 whole entry, looked up): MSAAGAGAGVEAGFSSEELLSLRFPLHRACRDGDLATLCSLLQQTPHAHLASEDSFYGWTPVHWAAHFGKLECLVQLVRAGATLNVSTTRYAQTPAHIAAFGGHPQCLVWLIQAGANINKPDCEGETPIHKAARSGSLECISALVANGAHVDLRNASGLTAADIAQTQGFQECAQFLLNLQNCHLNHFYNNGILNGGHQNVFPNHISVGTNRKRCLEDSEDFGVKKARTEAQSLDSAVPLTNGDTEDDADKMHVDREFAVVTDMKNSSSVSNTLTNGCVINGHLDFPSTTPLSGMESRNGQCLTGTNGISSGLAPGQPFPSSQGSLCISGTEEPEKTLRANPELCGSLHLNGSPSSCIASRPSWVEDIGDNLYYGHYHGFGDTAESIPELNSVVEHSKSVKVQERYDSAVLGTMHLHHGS
# Chain of UniProt Q9BT30 (Q9BT30 whole entry, looked up): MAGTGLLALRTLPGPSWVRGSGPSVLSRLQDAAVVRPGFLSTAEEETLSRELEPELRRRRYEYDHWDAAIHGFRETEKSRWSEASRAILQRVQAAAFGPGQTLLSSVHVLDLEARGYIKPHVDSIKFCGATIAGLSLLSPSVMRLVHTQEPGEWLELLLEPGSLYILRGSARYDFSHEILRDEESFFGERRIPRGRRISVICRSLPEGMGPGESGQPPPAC
# Chain of UniProt Q6AI12 (Q6AI12 whole entry, looked up): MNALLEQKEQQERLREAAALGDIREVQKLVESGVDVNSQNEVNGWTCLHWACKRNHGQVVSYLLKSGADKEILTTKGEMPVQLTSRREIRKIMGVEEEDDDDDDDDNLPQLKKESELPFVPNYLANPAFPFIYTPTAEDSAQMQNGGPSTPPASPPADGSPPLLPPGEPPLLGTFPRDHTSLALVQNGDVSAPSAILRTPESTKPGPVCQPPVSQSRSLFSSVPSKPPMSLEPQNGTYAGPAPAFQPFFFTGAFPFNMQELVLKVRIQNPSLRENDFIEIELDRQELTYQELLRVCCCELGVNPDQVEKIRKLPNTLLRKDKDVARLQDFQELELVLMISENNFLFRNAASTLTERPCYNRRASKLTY
# Chain of UniProt Q13686 (Q13686 whole entry, looked up): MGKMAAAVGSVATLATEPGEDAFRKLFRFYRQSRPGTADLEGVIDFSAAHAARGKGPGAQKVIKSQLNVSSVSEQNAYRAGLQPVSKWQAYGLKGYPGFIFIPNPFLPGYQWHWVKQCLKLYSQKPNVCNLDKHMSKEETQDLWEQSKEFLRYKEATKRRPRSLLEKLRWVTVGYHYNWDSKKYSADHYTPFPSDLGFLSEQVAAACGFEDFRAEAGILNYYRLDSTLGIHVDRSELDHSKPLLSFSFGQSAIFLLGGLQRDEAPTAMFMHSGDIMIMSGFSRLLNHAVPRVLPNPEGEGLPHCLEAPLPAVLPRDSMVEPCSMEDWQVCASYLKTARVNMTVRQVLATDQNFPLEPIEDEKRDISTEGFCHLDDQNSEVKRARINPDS
# Chain of UniProt P14621 (P14621 whole entry, looked up): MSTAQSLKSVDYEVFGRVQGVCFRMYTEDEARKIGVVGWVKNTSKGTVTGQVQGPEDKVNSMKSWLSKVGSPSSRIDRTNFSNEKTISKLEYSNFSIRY
# Chain of UniProt Q3SXY8 (Q3SXY8 whole entry, looked up): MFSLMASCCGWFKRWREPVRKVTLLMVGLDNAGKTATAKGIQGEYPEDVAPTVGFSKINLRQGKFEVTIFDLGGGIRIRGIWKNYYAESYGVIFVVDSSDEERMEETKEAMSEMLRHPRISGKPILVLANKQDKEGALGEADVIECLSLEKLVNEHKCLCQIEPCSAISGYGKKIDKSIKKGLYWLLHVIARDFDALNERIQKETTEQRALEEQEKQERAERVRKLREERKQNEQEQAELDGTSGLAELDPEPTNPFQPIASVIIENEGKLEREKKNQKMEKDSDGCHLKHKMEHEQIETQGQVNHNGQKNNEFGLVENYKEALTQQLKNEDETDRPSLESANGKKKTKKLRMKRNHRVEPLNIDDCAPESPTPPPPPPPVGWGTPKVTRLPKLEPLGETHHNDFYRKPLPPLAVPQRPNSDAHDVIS
# Chain of UniProt Q04771 (Q04771 whole entry, looked up): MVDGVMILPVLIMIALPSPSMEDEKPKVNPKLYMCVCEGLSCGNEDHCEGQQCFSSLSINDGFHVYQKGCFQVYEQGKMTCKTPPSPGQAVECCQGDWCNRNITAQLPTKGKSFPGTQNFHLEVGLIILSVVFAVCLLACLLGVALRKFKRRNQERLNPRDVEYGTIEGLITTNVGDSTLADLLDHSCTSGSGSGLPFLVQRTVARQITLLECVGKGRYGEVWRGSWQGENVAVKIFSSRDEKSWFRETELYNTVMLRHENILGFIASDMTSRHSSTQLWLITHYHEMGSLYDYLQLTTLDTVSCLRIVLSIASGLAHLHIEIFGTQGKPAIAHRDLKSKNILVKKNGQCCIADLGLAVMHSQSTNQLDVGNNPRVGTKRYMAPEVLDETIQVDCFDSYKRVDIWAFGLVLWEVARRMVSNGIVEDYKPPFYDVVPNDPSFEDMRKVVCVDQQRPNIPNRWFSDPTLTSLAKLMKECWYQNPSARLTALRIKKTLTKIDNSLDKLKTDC
# Chain of UniProt Q9BTT0 (Q9BTT0 whole entry, looked up): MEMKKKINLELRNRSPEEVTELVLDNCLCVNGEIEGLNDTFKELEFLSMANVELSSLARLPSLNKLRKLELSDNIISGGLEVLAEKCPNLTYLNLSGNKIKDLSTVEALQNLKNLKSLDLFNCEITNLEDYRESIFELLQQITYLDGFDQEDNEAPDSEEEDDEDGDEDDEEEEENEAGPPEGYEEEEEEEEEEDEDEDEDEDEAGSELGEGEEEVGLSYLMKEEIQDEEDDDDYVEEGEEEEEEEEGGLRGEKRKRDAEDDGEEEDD
Target,log2 fold change [1],log2 fold change [2],log2 fold change [3],log2 fold change [4],log2 fold change [5],log2 fold change [6],log2 fold change [7],log2 fold change [8],log2 fold change [9],log2 fold change [10]
ACYP2 (UniProt P14621),0.084,-0.021,0.007,0.329 (active),-0.096,-0.009,-0.02,,,
ANKRD10 (UniProt Q9NXR5),0.003,-0.037,0.018,0.012,-0.018,0.035,-0.047,-0.016,,
ARHGEF2 (UniProt V9GYF0),,-0.07,,-0.211,-0.083,0.112,0.229,0.082,-0.035,0.014
ANKRD40 (UniProt Q6AI12),0.084,-0.164,0.08,0.095,-0.188,,-0.089,0.101,0.04,-0.109
ARL13B (UniProt Q3SXY8),0.182,0.018,0.165,-0.025,,0,,-0.102,,
ACVR1 (UniProt Q04771),0.086,,,,0.069,,0.158,-0.056,,
ACTG1 (UniProt K7EM38),,,,,,0.099,,,-0.286,0.142
ANXA13 isoform 2 (UniProt P27216),-0.121,-0.072,-0.059,-0.036,0.047,0.034,0.085,-0.369,,
AGGF1 (UniProt Q8N302),-0.114,-0.058,0.023,-0.365 (active),-0.015,0.145,-0.008,,0.126,0.008
ALG3 (UniProt Q92685),-0.04,-0.009,-0.436,0.165,,-0.033,,-0.043,-0.061,0.171
ABCA3 (UniProt Q99758),0.109,0.188,-0.017,-0.037,,-0.09,,0.317,-0.12,0.025
AMDHD2 (UniProt Q9Y303),0.012,,,-0.059,,,,,,
ALKBH1 (UniProt Q13686),0.003,-0.018,-0.113,-0.008,-0.044,,-0.07,0.027,-0.016,0.073
ANKRD30A (UniProt Q9BXX3),-0.148,-0.294,,,-0.009,1.45 (active),-0.03,0.017,0.053,0
ALKBH7 (UniProt Q9BT30),-0.016,-0.045,0.35,,0.333,,-0.108,-0.029,-0.115,0.201
ALDH3A1 (UniProt P30838),-0.218,0.366,-0.065,,,0.165,,-0.138,,
AP3D1 isoform 2 (UniProt O14617),0.25,,-0.06,0.078,0.093,0.087,0.111,,,
ANP32E isoform 3 (UniProt Q9BTT0),-0.27,,,-0.141,,,,,0.036,-0.015
ALG13 isoform 2 (UniProt Q9NP73),0.003,,,,-0.281,,-0.095,,,
ANXA2 (UniProt H0YL33),0.315,0.109,-0.177,,0.001,0.005,0.097,0.222,,
ADD1 isoform 4 (UniProt P35611),-0.397,0.303,-0.081,0.071,,0.094,,0.051,-0.034,0
"ACAT1, A0A5F9ZHJ0",-0.023,0.081,,,-0.035,,-0.056,,,
ABCC5 (UniProt O15440),-0.12,0.121,-0.002,0.125,,-0.012,,0.008,0.165,-0.032
